Source: PubChem BioAssay
CYP2C9 inh – blocks human cytochrome P450 2C9 | P11712 | CYP2C9 Supersomes, luciferin-H conversion, luminescence | inhibition, % at 5 µM | 96,000 compounds, 20% hits | AID 777;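 active means blocking of liver enzyme CYP2C9 beyond about 50% at 5 µM, limit read from the data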
CYP2C19 inhib – inhibitors of human CYP2C19; P33261; CYP2C19 Supersomes, luciferin-H EGE luminescence, 30 min; inhibition, % at 5 µM; 96,000 compounds, 21% hits; AID 778;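 active means CYP2C19 inhibition above a set limit at 5 µM in the primary screen, cut at about 50% in these data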
Target sequence (P33261 whole entry, looked up): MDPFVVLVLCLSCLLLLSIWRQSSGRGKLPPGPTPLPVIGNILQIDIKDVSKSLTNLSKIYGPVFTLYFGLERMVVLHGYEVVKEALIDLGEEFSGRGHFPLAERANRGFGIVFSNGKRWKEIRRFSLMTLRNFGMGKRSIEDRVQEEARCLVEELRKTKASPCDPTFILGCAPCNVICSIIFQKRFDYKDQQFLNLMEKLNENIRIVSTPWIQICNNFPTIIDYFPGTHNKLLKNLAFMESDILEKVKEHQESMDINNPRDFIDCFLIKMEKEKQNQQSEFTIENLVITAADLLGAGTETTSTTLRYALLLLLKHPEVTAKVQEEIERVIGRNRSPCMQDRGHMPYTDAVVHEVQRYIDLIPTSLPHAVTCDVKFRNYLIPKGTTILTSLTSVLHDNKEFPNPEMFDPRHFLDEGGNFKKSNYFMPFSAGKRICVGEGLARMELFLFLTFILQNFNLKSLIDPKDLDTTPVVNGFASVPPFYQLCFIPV
CYP2C19 activ – activators of human cytochrome P450 2C19. activation factor at 5 µM. recombinant CYP2C19, luciferin-H EGE luminescence; active compounds read high; 0 = fully inhibited enzyme, 1 = untreated enzyme. P33261. AID 1025. 96,000 tested, under 10 active;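 active means activation factor of at least 2 at 5 µM in the primary screen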
CYP2C9 activ – activators of human CYP2C9; P11712; recombinant CYP2C9, luciferin-H conversion, luminescence; active compounds read high; factor 1 = untreated enzyme, 0 = blocked; activation factor at 5 µM; 96,000 compounds, 1.4% hits; AID 1024;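 active means activation factor of 2 or more for CYP2C9 at a 5 µM dose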
Measles CPE – protection of cells from measles virus. protection (pct of control), % at 4 µM. Measles virus-infected cells, CPE protection, absorbance. 140,000 compounds, 1.5% hits; in the data active means protection mostly above about 24%, no sharp cut-off; inactive means mostly below about 26%
Large screens that a line does not name were inactive. A selection: hits, their analogues and other compounds. The true share with any hit is near 22%.

O=c1c2c3c(sc2nc2n1CCCCC2)CCCCC3	none
CC1CCCC(NC(=O)COC(=O)c2cc(S(=O)(=O)N3CCCCC3)ccc2N2CCOCC2)C1C (stereo unspecified)	CYP2C9 inh 82, CYP2C19 inhib 78
CCCCn1c(C(C)O)nc2ccccc21 (stereo unspecified)	none
COc1ccc(NCc2nnc(SCC#N)n2-c2ccccc2OC)cc1	none
COC(=O)c1cc2oc(C)cc2n1CC(=O)N1CCCc2ccccc21	CYP2C9 inh 68, CYP2C19 inhib 67
Cc1c(C)n(C(=O)CSc2ncn[nH]2)c2ccccc12	CYP2C19 inhib 59.4
CCOC(=O)N1CCC(N(CCCOC)C(=O)Nc2ccc(CC)cc2)CC1	none
N#CC1=C2SCC(O)(c3ccccc3)N2C(=O)CC1c1ccccc1F (stereo unspecified)	CYP2C9 inh 98.6, CYP2C19 inhib 100.3
Cc1nn(C)c(C)c1CNC(=O)/C=C/c1ccccc1F	none (no result: CYP2C9 inh, CYP2C19 inhib, CYP2C19 activ, CYP2C9 activ)
Cc1sc2nc(C(C)C)nc(SCC(=O)NCc3ccco3)c2c1C	CYP2C9 inh 82.2, CYP2C19 inhib 77.6
COc1ccc(C2(c3ccc(OC)cc3)NC(=O)N(Cn3nnc4ccccc4c3=O)C2=O)cc1	none (no result: CYP2C9 inh, CYP2C19 inhib, CYP2C19 activ, CYP2C9 activ)
O=C(c1cccc(S(=O)(=O)N2CCCCC2)c1)N1CCCCC1	none
COc1ccccc1/C=C/C(=O)c1ccc(Cl)cc1	none
N#CCCCSc1nnc(CSc2nc3ccccc3s2)n1-c1ccccc1	none (no result: Measles CPE)
CCOc1cc(C=O)ccc1OCCSc1ccc(Cl)cc1	CYP2C9 inh 80.6
CC1CCCC(NC(=O)C2CCN(S(=O)(=O)N3CCCCCC3)CC2)C1C (stereo unspecified)	none (no result: CYP2C9 inh, CYP2C19 inhib, CYP2C19 activ, CYP2C9 activ)
CCOc1ccc(-c2n[nH]c(C)c2Oc2ccc(OC)cc2)c(O)c1	CYP2C9 inh 99, CYP2C19 inhib 100
COc1ccc(-n2c(=O)c3ccccc3c3ccccc3c2=O)c(OC)c1	none (no result: CYP2C9 inh, CYP2C19 inhib, CYP2C19 activ, CYP2C9 activ)
CSCC[C@@H](C(=O)NCc1cccs1)N1Cc2ccccc2C1=O	CYP2C19 inhib 59
Cc1ccc(C(=O)O)cc1S(=O)(=O)N1CCOCC1	none
Cc1ccc2c(c1)c1c(n2CC(O)Cn2c(C)nc3ccccc32)/C(=N\O)CCC1 (stereo unspecified)	CYP2C9 inh 96, CYP2C19 inhib 54
COc1ccc2[nH]c3c(=O)n(CCCCC(=O)N4CCCC4)c(=S)[nH]c3c2c1	CYP2C9 inh 60
C=CCNC(=O)C12CC3(C)CC(C)(CC(C)(C3)C1)C2	CYP2C19 inhib 54
CCCNc1ccc(S(=O)(=O)N(CC)CC)cn1	none (no result: CYP2C9 inh, CYP2C19 inhib, CYP2C19 activ, CYP2C9 activ)
Cn1nc(C(F)(F)F)c(/C=N/OC(=O)c2ccc(Cl)cc2)c1Cl	none
COc1ccc(S(=O)(=O)N(Cc2cc3ccc(OC)cc3[nH]c2=O)CC2COCCO2)cc1 (stereo unspecified)	CYP2C9 inh 75
Cc1ccc(C(=O)Cn2nnc3ccccc32)cc1C	none
COC(=O)Nc1ccc2c(c1)OCO2	none (no result: CYP2C9 inh, CYP2C19 inhib, CYP2C19 activ, CYP2C9 activ)
CCOC(=O)C1=C(C)N(C)C(C)=C(C(=O)OCC)C1c1ccc(Cl)cc1	none (no result: CYP2C9 inh, CYP2C19 inhib, CYP2C19 activ, CYP2C9 activ)
Cc1ccc(OCc2nc3ccccc3[nH]2)cc1	none (no result: CYP2C9 inh, CYP2C19 inhib, CYP2C19 activ, CYP2C9 activ)
CN(C)S(=O)(=O)c1ccc(C(=O)OCn2nnc3ccccc3c2=O)cc1	CYP2C9 inh 59.0
CCOC(=O)N1CCN(Cc2nc3c(c(=O)[nH]c(=O)n3C)n2Cc2cc(C)ccc2C)CC1	CYP2C9 inh 72
Cc1ccc(Cn2ccc(=O)c(OCc3c(Cl)cccc3Cl)c2C)cc1	CYP2C19 inhib 65
COc1ccc(OC)c(/C=N/NC(=O)CCCC(=O)Nc2cccc(Br)c2)c1	CYP2C9 inh 75
Cn1c(N2CCN(c3ccccn3)CC2)nc2c1c(=O)n(Cc1ccc(Cl)cc1)c(=O)n2C	CYP2C9 inh 86.2, CYP2C19 inhib 91.6
Cc1cc(OCC(=O)O/N=C(\N)c2ccccc2)ccc1Cl	none (no result: CYP2C9 inh, CYP2C19 inhib, CYP2C19 activ, CYP2C9 activ)
COc1ccc(S(=O)(=O)NC2CCCC2)cc1Br	CYP2C19 inhib 97, CYP2C9 activ 2.4
COc1cc(NC(=O)Cn2nc(Cc3cccnc3)c3ccccc3c2=O)cc(OC)c1OC	CYP2C9 inh 61.6, CYP2C19 inhib 54.3
C=CCOc1ccc2c(CC)cc(=O)oc2c1C	none (no result: CYP2C9 inh, CYP2C19 inhib, CYP2C19 activ, CYP2C9 activ)
COc1ccc2[nH]c(C(O)(Cc3cccnc3)Cc3cccnc3)cc2c1	none (no result: CYP2C9 inh, CYP2C19 inhib, CYP2C19 activ, CYP2C9 activ)
Cc1nc(-c2c(C(F)(F)F)noc2-c2ccc(O)cc2O)cs1	CYP2C19 inhib 69
O=C(NCC(=O)N(Cc1ccco1)C(C(=O)NC1CCCCC1)c1cccnc1)c1cccs1 (stereo unspecified)	CYP2C19 inhib 57
O=C(CNc1ccc2c(c1)OCO2)N/N=C\c1ccccc1Cl	none (no result: CYP2C9 inh, CYP2C19 inhib, CYP2C19 activ, CYP2C9 activ)
Cc1ccc(C(=O)N/C(=C\c2sccc2C)C(=O)NCc2ccco2)cc1	Measles CPE 61
CCOC(=O)C1C(C(=O)OCC)C1(c1ccccc1)c1ccccc1 (stereo unspecified)	none (no result: CYP2C9 inh, CYP2C19 inhib, CYP2C19 activ, CYP2C9 activ)
Cc1ccsc1C(=O)Nc1ccc(F)c([N+](=O)[O-])c1	none (no result: CYP2C9 inh, CYP2C19 inhib, CYP2C19 activ, CYP2C9 activ)
Cc1ccc(OCC(=O)NNC(=O)C(=O)N2CCCC2)c(C)c1	none (no result: CYP2C9 inh, CYP2C19 inhib, CYP2C19 activ, CYP2C9 activ)
COC(=O)c1ccccc1NC(=O)CSc1nnc(CNS(=O)(=O)c2ccc(C)cc2)n1C	CYP2C9 inh 94.0, CYP2C19 inhib 51.9
COc1cccc(NC(=S)N(CCCN2CCOCC2)Cc2cn(C)c3ccccc23)c1	none (no result: CYP2C9 inh, CYP2C19 inhib, CYP2C19 activ, CYP2C9 activ)
O=C(CCCN1CCC(c2ccccc2)C1)c1ccc2c(c1)OCCO2 (stereo unspecified)	CYP2C19 inhib 72
COc1ccc(S(=O)(=O)NN=C2CCCCC2)cc1	none
Cc1cccc(NC(=O)c2ccccc2OCC(=O)N2CCOCC2)c1C	none
Cc1ccc(C(=O)N2CCN(c3ccccc3)CC2)cc1C	CYP2C19 inhib 68.7
S=c1[nH]nc(-c2cccnc2)n1-c1ccccc1	none (no result: CYP2C9 inh, CYP2C19 inhib, CYP2C19 activ, CYP2C9 activ)
CC(C)C(=O)NC(=S)Nc1ccc(S(=O)(=O)N(C)Cc2ccccc2)cc1	CYP2C9 inh 55.1
O=c1c2cn[nH]c2nc(SCc2ccc3c(c2)OCCO3)n1-c1ccccc1	CYP2C9 inh 88, CYP2C19 inhib 90
COc1cc(C(=O)O/N=C2\C=CC(=O)C(C)=C2)cc(OC)c1OC	none
CC1CCCC(NC(=O)COC(=O)c2ccc3ccccc3n2)C1C (stereo unspecified)	CYP2C19 inhib 62
CCN(C1CCCCC1)S(=O)(=O)c1ccc(OC)c(C)c1	CYP2C19 inhib 75, CYP2C9 activ 2.1
CCOC(=O)c1c(NS(=O)(=O)Cc2ccccc2)sc2c1CCCC2	CYP2C9 inh 95, CYP2C19 inhib 99
CCn1c(Cc2ccccc2)nnc1SCC(=O)OC(C)C	none
CCN1C(=O)/C(=C\N2CCCCCC2)SC1=S	CYP2C19 inhib 56
CSc1ccccc1NC(=O)CN(C)CC(=O)Nc1ccccc1F	none (no result: CYP2C9 inh, CYP2C19 inhib, CYP2C19 activ, CYP2C9 activ)
Cc1cc(C)c2c(C)nn(C3CCCCC3)c2n1	none
CCSC(=Nc1ccccc1)C1=C(O)COC1=O	none
